Measured values: PubChem BioAssay
Records with an inconclusive call do not appear. Activity calls are given as the source filed them. Unless noted, no stated cut-off is given here; in the data, active means percent of DMSO control GFP below about 86%; inactive means the rest, inconclusive results apart.

How the values were obtained:
[1] = yeast TOR pathway RPL19A-GFP modulators, primary screen, cell-based, S. cerevisiae, multiplex flow cytometry (AID 1862);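 further: lower values mimic rapamycin by blocking the RPL19A rise seen in DMSO cells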; conditions: S. cerevisiae RPL19A-GFP strain, flow cytometry fluorescence, 3 h; at 10 µM; stronger effect = lower value
[2] = modulators of MEP2-GFP levels in yeast, primary screen, S. cerevisiae, multiplex flow cytometry (AID 1867;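 active means GFP response, as percent of the DMSO control, above the screen-wide mean plus 3 SD, about 139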;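 further: median GFP channel fluorescence of barcode-gated MEP2-GFP cells measured by flow cytometry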); conditions: S. cerevisiae MEP2-GFP strain, 3 h, at 10 µM, stronger effect = higher value, 100% means same as DMSO wells
[3] = modulators of CIT2-GFP expression in yeast, primary screen, S. cerevisiae, GFP fusion, multiplex flow cytometry (AID 1870;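 active means percent response above a set limit, the screen-wide mean plus 3 SD, cut at about 130% in these data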;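 further: barcoded CIT2-GFP strain pooled with four other GFP strains with rapamycin as positive control; median GFP fluorescence per well over plate mean of DMSO wells so 100% = DMSO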); conditions: 3 h, at 10 µM, stronger effect = higher value
[4] = modulators of LAP4-GFP expression in yeast, primary screen, S. cerevisiae, multiplex flow cytometry (AID 1873;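 active means GFP signal, as percent of the solvent control, above the screen mean plus 3 SD, about 149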); conditions: 3 h, at 10 µM, stronger effect = higher value
[5] = modulators of AGP1-GFP expression in yeast TOR pathway, primary screen, cell-based, multiplex flow cytometry, S. cerevisiae (AID 1887;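 active means GFP signal above the screen-wide mean plus 3 SD, that is over about 124.5% of the solvent control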;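 further: AGP1-GFP fusion strain of S. cerevisiae within a five-strain barcoded multiplex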); conditions: 3 h, at 10 µM, stronger effect = higher value
[6] = inhibitors of CD8+ T cell-vesicle binding, pilot screen, LFA-1/ICAM-1 modulator project, MLPCN validation set, flow cytometry (AID 2523;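 active means response below a set limit, under 55% cells CD8-positive and vesicle-bound, and CD8 cells' 90th-percentile brightness under 279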;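 on vesicle binding response: mean PE anti-B7-1 fluorescence of CD8+ cells relative to row control; 100% = QL9-loaded vesicles with DMSO vehicle in the same plate row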); conditions: 2C mouse CD8+ T cells, at 7 µM, stronger effect = lower value; double positive events: measured here: CD8+/vesicle+ event percentage
[7] = target: Integrin beta-1 (Homo sapiens) + Integrin alpha-4 (Homo sapiens) (UniProt P13612+P05556); assay: inhibition of HUTS-21 binding to VLA-4, pilot screen, VLA-4 allosteric modulator project, U937 cells, HUTS-21 mAb, flow cytometry, validation set (AID 2674;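 active means inhibition above 50%, about 3 SD of the validation set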;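 further: antibody binding induced by the VLA-4 ligand LDV present at three times its Kd; 0% = LDV ligand with antibody and no compound and 100% = antibody without LDV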); conditions: HUTS-21 LIBS mAb binding, at 6.7 µM, stronger effect = higher value, binding induced by LDV ligand
[8] = superoxide lowering in aged yeast cells, pilot screen, validation compound set (AID 2706;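 active means superoxide response below 65% of plate, a cut near 3 SD across the whole screen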;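 further: yeast exposed to compound for one week at 30 degrees C before staining; 100% = mean of all compound wells on the same plate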); conditions: S. cerevisiae aging, superoxide DHE fluorescence; at 10 µM; stronger effect = lower value
[9] = target: Beta-adrenergic receptor kinase 1 (Homo sapiens) (UniProt P25098); assay: GRK2 binders displacing RNA aptamer, biochemical, validation, human GRK2, bead flow cytometry (AID 488806;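 active means aptamer binding inhibition above 30%, about 3 SD of noise from non-fluorescent compounds; inactive means inhibition at or below 30%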); conditions: bead-bound GRK2, FAM-aptamer displacement, at 10 µM, stronger effect = higher value
[10] = target: Beta-2 adrenergic receptor (Homo sapiens) (UniProt P07550); assay: beta2AR agonists driving receptor internalization, pilot screen, cell-based, FAP fluorogen, flow cytometry, validation set (AID 504459;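 active means percent response above 42, roughly 3 SD of non-fluorescent test compounds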;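 further: agonist-driven loss of surface beta2AR via internalization measured by FAP dye flow cytometry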); conditions: Am2.2-beta2AR cells, FAP surface receptor flow cytometry; at 10 µM; stronger effect = higher value
[11] = target: AP-2 complex subunit beta (Homo sapiens) (UniProt P63010); assay: inhibitors of arrestin peptide binding to AP2, pilot screen, biochemical, validation set, GST-AP2 beads, flow cytometry (AID 504541;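 active means inhibition above 54%, about 3 SD of non-fluorescent compounds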;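 further: AP2 carries R879A mutation and is captured from E. coli lysate; bead-bound FITC arrestin peptide fluorescence measuring arrestin peptide binding to AP2; 0% = DMSO wells and 100% = excess unlabeled arrestin peptide control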); conditions: FITC arrestin peptide, at 10 µM, stronger effect = higher value, AP2 beta2 appendage fragment, R879A mutant
[12] = yeast V-ATPase proton transport modulators, S. cerevisiae, pHLuorin, HTS validation (AID 504600; in the data active means response above about 15%;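 further: plate controls were DMSO for no effect and reference compound for full effect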); conditions: S. cerevisiae pHLuorin cytosolic pH, at 10 µM, stronger effect = higher value
[13] = test system: anti-desmoglein-3 scFv antibody binding to human DSG3; assay: inhibitors of anti-DSG3 scFv binding to DSG3, pilot screen, biochemical, validation compound set, bead-based, flow cytometry (AID 588368;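 active means binding below the plate cutoff, the plate median minus 3 SD, with a reading above zero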;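 further: signal is the median channel fluorescence of bead-bound GFP antibody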); conditions: Protein G beads, DSG3-Fc, scFv-GFP binding, at 10 µM, stronger effect = lower value
[14] = inhibitors of fungal efflux pumps CDR1, CDR2, MDR1, pilot screen, validation compound set, multiplex, phenotypic (AID 588506;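 active means efflux inhibition above 0.42, the validation set average plus 4 SD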;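 further: Nile Red retained in cells so higher fluorescence means more efflux inhibition; 0 = negative control wells and 1 = enniatin B 25 µM full block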); conditions: S. cerevisiae pump-expressing triplex, Nile Red efflux flow cytometry; at 10 µM; stronger effect = higher value; the pumps come from Candida albicans
[15] = target: ATP-binding cassette sub-family B member 6 (Homo sapiens) (UniProt Q9NP58); assay: ABCB6 transporter inhibitors, pilot screen, K562-ABCB6 cells, flow cytometry, validation set (AID 588550;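 active means inhibition above the screen-wide mean plus 3 SD, about 51%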;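 further: 0% = DMSO wells and 100% = benzethonium chloride 70 µM positive control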); conditions: K562-ABCB6 porphyrin accumulation, 1 h, at 10 µM, stronger effect = higher value
[16] = promoters of myeloid differentiation in arrested cells, primary screen, cell-based, GFP/MAC1 double positive, flow cytometry, validation set (AID 588685;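 active means differentiation response of at least 50%, scaled between solvent and reference control, from cells with both markers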;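 further: compound exposure lasts four days before antibody staining and flow analysis; 0% = DMSO wells and 100% = 5 µM fulvestrant positive control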); conditions: ER-HoxA9 marrow cells, stronger effect = higher value, normalized: vehicle 0, fulvestrant 100

Beta-2 adrenergic receptor (Homo sapiens), sequence (P07550 whole entry, looked up): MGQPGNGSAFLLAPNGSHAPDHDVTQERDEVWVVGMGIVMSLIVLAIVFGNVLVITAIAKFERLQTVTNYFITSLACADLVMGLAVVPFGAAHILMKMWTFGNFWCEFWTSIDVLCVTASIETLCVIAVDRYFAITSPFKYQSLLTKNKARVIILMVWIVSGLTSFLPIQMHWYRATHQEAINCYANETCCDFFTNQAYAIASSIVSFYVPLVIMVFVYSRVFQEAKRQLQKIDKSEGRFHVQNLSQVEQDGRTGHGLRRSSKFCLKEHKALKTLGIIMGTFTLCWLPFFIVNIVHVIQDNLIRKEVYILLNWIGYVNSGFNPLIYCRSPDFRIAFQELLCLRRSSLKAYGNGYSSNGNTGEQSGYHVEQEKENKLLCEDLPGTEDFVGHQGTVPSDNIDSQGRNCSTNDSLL
ATP-binding cassette sub-family B member 6 (Homo sapiens), sequence (Q9NP58 whole entry, looked up): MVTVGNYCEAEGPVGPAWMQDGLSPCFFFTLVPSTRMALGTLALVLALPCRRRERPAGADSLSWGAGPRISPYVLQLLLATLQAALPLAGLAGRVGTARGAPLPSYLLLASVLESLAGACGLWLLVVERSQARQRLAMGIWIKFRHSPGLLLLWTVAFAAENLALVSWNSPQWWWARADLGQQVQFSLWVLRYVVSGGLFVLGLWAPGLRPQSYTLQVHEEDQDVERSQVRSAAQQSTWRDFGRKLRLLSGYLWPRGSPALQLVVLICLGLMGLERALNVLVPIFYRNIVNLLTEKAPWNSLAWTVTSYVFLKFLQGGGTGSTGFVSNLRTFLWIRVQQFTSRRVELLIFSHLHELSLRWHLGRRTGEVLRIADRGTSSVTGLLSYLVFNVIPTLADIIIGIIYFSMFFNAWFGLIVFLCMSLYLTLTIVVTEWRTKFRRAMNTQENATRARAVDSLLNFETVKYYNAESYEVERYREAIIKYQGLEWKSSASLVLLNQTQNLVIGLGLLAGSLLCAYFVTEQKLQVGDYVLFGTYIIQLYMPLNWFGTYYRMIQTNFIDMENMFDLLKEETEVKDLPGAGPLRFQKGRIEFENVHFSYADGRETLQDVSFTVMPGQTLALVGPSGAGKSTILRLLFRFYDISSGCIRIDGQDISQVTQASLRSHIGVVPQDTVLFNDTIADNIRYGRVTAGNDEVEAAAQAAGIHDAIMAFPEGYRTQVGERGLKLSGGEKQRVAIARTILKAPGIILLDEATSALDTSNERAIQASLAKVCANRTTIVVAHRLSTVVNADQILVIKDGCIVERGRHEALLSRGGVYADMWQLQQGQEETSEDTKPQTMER
Integrin beta-1 (Homo sapiens) + Integrin alpha-4 (Homo sapiens), sequence (P05556 whole entry, looked up): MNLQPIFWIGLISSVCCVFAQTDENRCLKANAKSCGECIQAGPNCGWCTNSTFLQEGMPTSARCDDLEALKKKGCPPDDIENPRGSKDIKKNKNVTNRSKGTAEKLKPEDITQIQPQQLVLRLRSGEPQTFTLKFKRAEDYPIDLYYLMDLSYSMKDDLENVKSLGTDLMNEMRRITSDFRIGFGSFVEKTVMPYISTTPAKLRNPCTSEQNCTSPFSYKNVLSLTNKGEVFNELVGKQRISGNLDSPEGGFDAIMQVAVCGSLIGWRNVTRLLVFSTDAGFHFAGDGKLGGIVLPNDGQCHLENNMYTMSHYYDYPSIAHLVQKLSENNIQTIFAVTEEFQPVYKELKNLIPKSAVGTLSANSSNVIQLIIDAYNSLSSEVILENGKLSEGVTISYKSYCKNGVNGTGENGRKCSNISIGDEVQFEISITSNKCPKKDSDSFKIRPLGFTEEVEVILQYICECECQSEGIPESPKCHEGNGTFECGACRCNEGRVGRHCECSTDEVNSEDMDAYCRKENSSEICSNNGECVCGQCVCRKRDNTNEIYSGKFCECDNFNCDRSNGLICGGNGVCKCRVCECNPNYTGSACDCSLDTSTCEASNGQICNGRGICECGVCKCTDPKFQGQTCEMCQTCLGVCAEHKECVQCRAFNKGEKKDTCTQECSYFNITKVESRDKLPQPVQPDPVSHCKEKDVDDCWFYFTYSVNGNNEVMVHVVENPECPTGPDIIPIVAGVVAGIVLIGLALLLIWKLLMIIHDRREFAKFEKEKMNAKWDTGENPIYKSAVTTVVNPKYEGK
Integrin beta-1 (Homo sapiens) + Integrin alpha-4 (Homo sapiens), sequence (P13612 whole entry, looked up): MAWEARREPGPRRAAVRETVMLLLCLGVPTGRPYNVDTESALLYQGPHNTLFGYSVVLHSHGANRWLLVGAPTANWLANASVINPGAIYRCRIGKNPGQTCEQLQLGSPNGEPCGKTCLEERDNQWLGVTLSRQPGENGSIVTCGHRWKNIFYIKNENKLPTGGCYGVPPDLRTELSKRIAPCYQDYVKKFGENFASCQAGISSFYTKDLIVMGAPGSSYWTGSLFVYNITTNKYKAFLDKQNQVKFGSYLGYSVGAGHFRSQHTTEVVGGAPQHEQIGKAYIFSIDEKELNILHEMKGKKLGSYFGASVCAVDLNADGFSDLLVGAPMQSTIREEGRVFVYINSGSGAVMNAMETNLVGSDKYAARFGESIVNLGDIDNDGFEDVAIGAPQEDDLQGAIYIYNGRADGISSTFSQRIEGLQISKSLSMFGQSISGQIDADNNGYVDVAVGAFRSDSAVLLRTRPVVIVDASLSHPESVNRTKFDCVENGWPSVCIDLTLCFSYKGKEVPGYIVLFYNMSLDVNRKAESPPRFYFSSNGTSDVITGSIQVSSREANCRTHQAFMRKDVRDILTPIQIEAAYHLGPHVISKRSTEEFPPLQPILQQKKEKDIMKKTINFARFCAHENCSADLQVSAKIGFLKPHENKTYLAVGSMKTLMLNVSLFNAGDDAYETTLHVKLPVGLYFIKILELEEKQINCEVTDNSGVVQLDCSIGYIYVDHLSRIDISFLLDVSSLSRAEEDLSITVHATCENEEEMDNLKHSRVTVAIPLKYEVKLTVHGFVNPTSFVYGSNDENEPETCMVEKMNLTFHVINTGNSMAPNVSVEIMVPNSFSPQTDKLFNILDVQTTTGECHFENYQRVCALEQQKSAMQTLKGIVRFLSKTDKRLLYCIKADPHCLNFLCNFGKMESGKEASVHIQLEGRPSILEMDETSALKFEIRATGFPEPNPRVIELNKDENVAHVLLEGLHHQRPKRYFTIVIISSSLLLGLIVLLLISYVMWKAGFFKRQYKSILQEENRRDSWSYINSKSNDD
AP-2 complex subunit beta (Homo sapiens), sequence (P63010 whole entry, looked up, the tested form may be a part, one chain of several): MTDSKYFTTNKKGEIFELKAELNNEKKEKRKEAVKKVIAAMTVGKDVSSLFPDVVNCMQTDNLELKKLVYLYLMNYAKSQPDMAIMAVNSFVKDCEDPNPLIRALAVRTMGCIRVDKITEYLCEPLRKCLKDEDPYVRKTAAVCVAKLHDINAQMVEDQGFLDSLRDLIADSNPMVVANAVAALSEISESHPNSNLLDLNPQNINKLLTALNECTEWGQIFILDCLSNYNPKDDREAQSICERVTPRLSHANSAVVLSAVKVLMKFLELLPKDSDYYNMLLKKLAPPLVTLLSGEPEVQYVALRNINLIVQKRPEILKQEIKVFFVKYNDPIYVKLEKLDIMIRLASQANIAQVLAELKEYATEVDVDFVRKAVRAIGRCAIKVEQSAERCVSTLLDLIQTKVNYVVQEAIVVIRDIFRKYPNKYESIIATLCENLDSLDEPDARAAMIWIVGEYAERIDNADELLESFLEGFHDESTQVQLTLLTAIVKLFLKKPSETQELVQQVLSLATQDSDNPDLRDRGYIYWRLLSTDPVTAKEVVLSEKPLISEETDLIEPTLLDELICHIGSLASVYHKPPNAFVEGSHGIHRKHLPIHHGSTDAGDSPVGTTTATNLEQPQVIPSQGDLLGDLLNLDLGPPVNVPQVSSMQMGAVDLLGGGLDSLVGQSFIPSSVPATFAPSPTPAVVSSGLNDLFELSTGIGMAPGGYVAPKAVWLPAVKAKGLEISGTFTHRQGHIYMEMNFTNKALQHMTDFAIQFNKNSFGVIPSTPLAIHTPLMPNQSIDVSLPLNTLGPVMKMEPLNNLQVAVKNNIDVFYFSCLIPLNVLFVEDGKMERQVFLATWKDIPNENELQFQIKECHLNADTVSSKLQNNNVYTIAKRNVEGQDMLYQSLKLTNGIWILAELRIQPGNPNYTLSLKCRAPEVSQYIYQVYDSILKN
Beta-adrenergic receptor kinase 1 (Homo sapiens), sequence (P25098 whole entry, looked up): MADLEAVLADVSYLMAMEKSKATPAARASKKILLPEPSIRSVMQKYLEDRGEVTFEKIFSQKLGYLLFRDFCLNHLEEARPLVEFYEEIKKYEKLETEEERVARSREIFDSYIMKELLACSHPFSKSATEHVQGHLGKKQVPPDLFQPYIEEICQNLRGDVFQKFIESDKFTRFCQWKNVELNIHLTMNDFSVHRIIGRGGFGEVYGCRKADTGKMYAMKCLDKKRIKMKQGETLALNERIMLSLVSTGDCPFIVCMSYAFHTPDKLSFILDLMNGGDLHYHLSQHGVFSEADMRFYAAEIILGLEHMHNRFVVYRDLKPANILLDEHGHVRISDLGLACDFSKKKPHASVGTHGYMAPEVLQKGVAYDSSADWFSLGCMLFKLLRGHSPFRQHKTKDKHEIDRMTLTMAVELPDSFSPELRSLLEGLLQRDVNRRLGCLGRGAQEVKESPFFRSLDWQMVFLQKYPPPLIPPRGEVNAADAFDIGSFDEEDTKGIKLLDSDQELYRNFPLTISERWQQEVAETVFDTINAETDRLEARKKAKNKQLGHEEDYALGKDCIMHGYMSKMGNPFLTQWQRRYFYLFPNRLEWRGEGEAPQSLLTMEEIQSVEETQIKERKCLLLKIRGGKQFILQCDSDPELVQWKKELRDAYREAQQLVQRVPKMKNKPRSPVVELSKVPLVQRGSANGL

Row | SMILES | percent of DMSO control GFP [1] | GFP response vs DMSO [2] | percent response of DMSO control [3] | GFP response vs DMSO [4] | GFP response, % of DMSO [5] | double positive events [6] | vesicle binding response [6] | inhibition [7] | superoxide response (% of plate) [8] | aptamer binding inhibition [9] | response [10] | inhibition [11] | response [12] | binding (% of control) [13] | efflux inhibition (fraction of control) [14] | inhibition [15] | differentiation response [16]
1 | COc1cc2oc(-c3ccc(O)cc3)cc(=O)c2c(OC)c1O | 100% (inactive) | 101% (inactive) | 104% (inactive) | 88.2% (inactive) | 98% (inactive) | 56.3% | 118% (inactive) | -11.8% (inactive) | 107% (inactive) | 3% (inactive) | -2.51% (inactive) | -0.6% (inactive) | -4.25% (inactive) | 100% (inactive) | -0.16 (inactive) | 0% (inactive) | 8.59% (inactive)
2 | CCOc1ccc(C(=O)C(C)=O)c(OCC)c1 | 101% (inactive) | 99.7% (inactive) | 104% (inactive) | 100% (inactive) | 105% (inactive) | 64.3% | 211% (inactive) | -1.09% (inactive) | 105% (inactive) | 2% (inactive) | -2.34% (inactive) | -2.17% (inactive) | 1.92% (inactive) | 97% (inactive) | -0.02 (inactive) | 19% (inactive) | -13.3% (inactive)
3 | O=C(O)/C=C/c1cnc[nH]1 | 104% (inactive) | 108% (inactive) | 106% (inactive) | 101% (inactive) | 112% (inactive) | 59.9% | 93.5% (inactive) | 2.93% (inactive) | 98.6% (inactive) | -2% (inactive) | -4.55% (inactive) | -0.6% (inactive) | -0.43% (inactive) | 103% (inactive) | 0.755 (active) | 10% (inactive) | -13.3% (inactive)
4 | O=C(Cc1ccccc1)NNC(=O)Cc1ccccc1 | 101% (inactive) | 108% (inactive) | 102% (inactive) | 94% (inactive) | 98.9% (inactive) | 63.3% | 224% (inactive) | -5.64% (inactive) | 113% (inactive) | -1% (inactive) | -7.57% (inactive) | 53.7% (inactive) | -12.3% (inactive) | 91.9% (inactive) | 0.27 (inactive) | 2% (inactive) | 24.7% (inactive)
5 | CC(C)(Oc1ccc(CCNC(=O)c2ccc(Cl)cc2)cc1)C(=O)O | 106% (inactive) | 107% (inactive) | 96.6% (inactive) | 101% (inactive) | 103% (inactive) | 65.7% | 137% (inactive) | -8.75% (inactive) | 110% (inactive) | 3% (inactive) | -3.83% (inactive) | 23.2% (inactive) | -4.97% (inactive) | 93.5% (inactive) | 0.08 (inactive) | 19% (inactive) | 8.06% (inactive)
6 | CC12CCC(C(=O)N3CCc4ccccc43)(CC1=O)C2(C)C (stereo not drawn) | 101% (inactive) | 102% (inactive) | 97.6% (inactive) | 95.9% (inactive) | 91.2% (inactive) | 60.3% | 115% (inactive) | -2.43% (inactive) | 108% (inactive) | 13% (inactive) | -16.3% (inactive) | 5.6% (inactive) | 2.72% (inactive) | 102% (inactive) | -0.24 (inactive) | 4% (inactive) | -10.4% (inactive)
7 | COc1ccc2cc(C(=O)OC(C)C)sc(=O)c2c1OC | 106% (inactive) | 98.6% (inactive) | 95.1% (inactive) | 121% (inactive) | 106% (inactive) | 61.9% | 220% (inactive) | 3.99% (inactive) | 112% (inactive) | 0% (inactive) | -12.6% (inactive) | -1.55% (inactive) | -19.1% (inactive) | 85.1% (inactive) | 0 (inactive) | 4% (inactive) | 11.8% (inactive)
8 | CCOC(=O)C1NN=C(C(=O)c2ccccc2)C1c1ccc(Cl)cc1 (stereo not drawn) | 98.3% (inactive) | 96.6% (inactive) | 91.3% (inactive) | 93.7% (inactive) | 88.8% (inactive) | 58.1% | 192% (inactive) | 9.63% (inactive) | 106% (inactive) | 3% (inactive) | 3.04% (inactive) | -2.22% (inactive) | -0.54% (inactive) | 99% (inactive) | -0.005 (inactive) | 9% (inactive) | -6.03% (inactive)
9 | CC1CCCC(C)N1NC(=O)c1ccc(Cl)c(S(N)(=O)=O)c1 (stereo not drawn) | 88% (inactive) | 126% (inactive) | 91.3% (inactive) | 85.8% (inactive) | 96.3% (inactive) | 65.1% | 128% (inactive) | -3.24% (inactive) | 98.3% (inactive) | 3% (inactive) | -7.28% (inactive) | -5.07% (inactive) | -0.52% (inactive) | 101% (inactive) | 0.09 (inactive) | 10% (inactive) | -0.82% (inactive)
10 | COC(=O)c1ccc2c(c1)C(=O)/C(=C/c1ccc(O)cc1)O2 | 95.4% (inactive) | 109% (inactive) | 92% (inactive) | 111% (inactive) | 95.5% (inactive) | 59% | 90.4% (inactive) | -8.62% (inactive) | 102% (inactive) | 2% (inactive) | -5.34% (inactive) | 6.94% (inactive) | -1.86% (inactive) | 100% (inactive) | 0.19 (inactive) | 2% (inactive) | -26.4% (inactive)
11 | COc1ccc2c(c1)[N+](C)(C)C(C)(C)C=C2C | 105% (inactive) | 96.2% (inactive) | 111% (inactive) | 90.1% (inactive) | 99.9% (inactive) | 70.1% | 953% (inactive) | 15.1% (inactive) | 103% (inactive) | 2% (inactive) | -8.39% (inactive) | -11.1% (inactive) | -1.92% (inactive) | 95.6% (inactive) | -0.04 (inactive) | 5% (inactive) | 12.9% (inactive)
12 | COc1ccc(C2NC(C(=O)O)Cc3c2[nH]c2ccccc32)cc1CN1CCN(c2ccc(F)cc2)CC1 (stereo not drawn) | 104% (inactive) | 98.3% (inactive) | 113% (inactive) | 102% (inactive) | 104% (inactive) | 63.4% | 242% (inactive) | -0.45% (inactive) | 94.5% (inactive) | -6% (inactive) | 6.62% (inactive) | -4.95% (inactive) | 2.85% (inactive) | 102% (inactive) | -0.07 (inactive) | 1% (inactive) | 1.22% (inactive)
13 | O=C(CCC(=O)NCCO)NCCO | 101% (inactive) | 104% (inactive) | 97.7% (inactive) | 108% (inactive) | 111% (inactive) | 61.3% | 174% (inactive) | -1.12% (inactive) | 95.4% (inactive) | 7% (inactive) | -19.9% (inactive) | -1.09% (inactive) | -3.85% (inactive) | 100% (inactive) | 0.04 (inactive) | 2% (inactive) | -1.05% (inactive)
14 | O=C(O)[C@@H](O)c1ccccc1 | 102% (inactive) | 106% (inactive) | 102% (inactive) | 121% (inactive) | 120% (inactive) | 62% | 168% (inactive) | 16.8% (inactive) | 97% (inactive) | 3% (inactive) | -22.9% (inactive) | 10.1% (inactive) | -0.22% (inactive) | 106% (inactive) | -0.04 (inactive) | 3% (inactive) | -11.9% (inactive)
15 | CCC(C(=O)Nc1ccc2c(c1)OCCO2)c1ccccc1 (stereo not drawn) | 103% (inactive) | 103% (inactive) | 101% (inactive) | 113% (inactive) | 110% (inactive) | 58.6% | 143% (inactive) | 8.29% (inactive) | 96.9% (inactive) | -1% (inactive) | 3.82% (inactive) | 3.98% (inactive) | -0.08% (inactive) | 101% (inactive) | -0.03 (inactive) | -7% (inactive) | -10.4% (inactive)
16 | S=C(c1ccc2c(c1)OCO2)N1CCCCC1 | 101% (inactive) | 104% (inactive) | 104% (inactive) | 105% (inactive) | 106% (inactive) | 62.6% | 176% (inactive) | -9.13% (inactive) | 91% (inactive) | -2% (inactive) | -5.76% (inactive) | 34.2% (inactive) | -2.91% (inactive) | 99.8% (inactive) | 0.19 (inactive) | 12% (inactive) | -10.4% (inactive)
17 | O=C(NCc1ccco1)/C(=C\C=C\c1ccccc1)NC(=O)c1ccccc1Br | 108% (inactive) | 107% (inactive) | 110% (inactive) | 110% (inactive) | 106% (inactive) | 60.6% | 139% (inactive) | -14.5% (inactive) | 95.8% (inactive) | 0% (inactive) | 12.9% (inactive) | 5.44% (inactive) | 1.56% (inactive) | 104% (inactive) | -0.045 (inactive) | -4% (inactive) | -3.11% (inactive)
18 | CCOC(=O)n1c(=O)oc2ccccc21 | 97% (inactive) | 104% (inactive) | 102% (inactive) | 102% (inactive) | 107% (inactive) | 62.5% | 196% (inactive) | 6.55% (inactive) | 105% (inactive) | 7% (inactive) | -19.8% (inactive) | -0.08% (inactive) | 10.2% (inactive) | 107% (inactive) | 0.08 (inactive) | 3% (inactive) | -4.99% (inactive)
19 | COc1cc(OC)c2c(C)c(Cl)c(=O)oc2c1 | 102% (inactive) | 104% (inactive) | 105% (inactive) | 113% (inactive) | 99.1% (inactive) | 56.7% | 92.7% (inactive) | 2.66% (inactive) | 90.2% (inactive) | -3% (inactive) | -6.2% (inactive) | -8.58% (inactive) | 1.24% (inactive) | 100% (inactive) | -0.1 (inactive) | -9% (inactive) | 0.24% (inactive)
